Screening data deposited in PubChem by several laboratories.
NCOA3 inh = inhibits human SRC3 coactivator. Q9Y6Q9. HEK293 GAL4-SRC3 luciferase reporter, luminescence. inhibition, % at 3.6 µM. hit rate 0.17% among 360,000;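 active = inhibition above a per-campaign cutoff, the mean of all compounds plus 3 SD, cut at about 60% in these data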;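 also: 0% = DMSO-treated cells and 100% = gossypol-treated cells at 36 µM; higher means less SRC3-driven luciferase light from the GAL4 reporter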
Target sequence (Q9Y6Q9 whole entry, looked up, the tested form may be a part): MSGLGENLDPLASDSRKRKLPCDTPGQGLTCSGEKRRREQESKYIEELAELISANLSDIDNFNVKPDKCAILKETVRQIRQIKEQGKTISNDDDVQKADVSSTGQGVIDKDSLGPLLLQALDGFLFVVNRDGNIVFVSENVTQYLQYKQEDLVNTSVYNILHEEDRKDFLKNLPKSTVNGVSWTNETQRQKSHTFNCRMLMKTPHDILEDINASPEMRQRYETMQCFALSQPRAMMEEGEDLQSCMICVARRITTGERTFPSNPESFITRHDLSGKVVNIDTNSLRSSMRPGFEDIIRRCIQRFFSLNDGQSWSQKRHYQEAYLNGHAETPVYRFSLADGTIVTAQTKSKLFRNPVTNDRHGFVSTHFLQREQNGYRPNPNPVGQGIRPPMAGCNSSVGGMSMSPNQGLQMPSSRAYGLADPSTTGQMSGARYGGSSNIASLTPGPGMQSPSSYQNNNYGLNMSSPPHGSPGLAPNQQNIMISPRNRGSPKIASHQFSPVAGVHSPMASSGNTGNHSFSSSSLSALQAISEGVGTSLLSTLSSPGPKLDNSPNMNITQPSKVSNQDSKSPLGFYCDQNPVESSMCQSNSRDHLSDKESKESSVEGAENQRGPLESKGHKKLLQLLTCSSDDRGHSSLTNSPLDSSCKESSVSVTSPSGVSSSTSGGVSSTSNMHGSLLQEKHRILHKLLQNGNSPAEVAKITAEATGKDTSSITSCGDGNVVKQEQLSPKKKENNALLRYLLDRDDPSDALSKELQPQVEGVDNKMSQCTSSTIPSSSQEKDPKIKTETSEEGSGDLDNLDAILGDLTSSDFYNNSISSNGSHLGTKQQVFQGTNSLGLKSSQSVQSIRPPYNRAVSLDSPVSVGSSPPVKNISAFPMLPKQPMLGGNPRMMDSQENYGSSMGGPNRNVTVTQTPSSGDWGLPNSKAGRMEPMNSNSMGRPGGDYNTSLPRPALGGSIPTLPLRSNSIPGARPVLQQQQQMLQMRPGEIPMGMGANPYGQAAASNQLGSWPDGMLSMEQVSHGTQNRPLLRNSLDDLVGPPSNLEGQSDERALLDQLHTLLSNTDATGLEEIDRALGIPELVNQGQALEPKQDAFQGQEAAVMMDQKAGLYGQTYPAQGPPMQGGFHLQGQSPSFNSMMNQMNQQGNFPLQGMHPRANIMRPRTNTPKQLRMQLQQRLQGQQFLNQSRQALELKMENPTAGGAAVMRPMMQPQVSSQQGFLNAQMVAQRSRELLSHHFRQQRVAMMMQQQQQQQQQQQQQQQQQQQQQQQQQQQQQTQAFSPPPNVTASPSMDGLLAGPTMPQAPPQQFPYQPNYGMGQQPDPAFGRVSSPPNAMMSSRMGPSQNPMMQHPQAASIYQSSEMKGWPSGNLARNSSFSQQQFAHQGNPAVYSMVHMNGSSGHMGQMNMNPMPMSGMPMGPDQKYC
NCOA2 inhibitor = human SRC2 (NCOA2) inhibition; Q15596; HEK293 GAL4-SRC2 luciferase reporter, luminescence; inhibition, % at 9 µM; hit rate 0.17% among 370,000; AID 651957;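 active = inhibition above the mean inhibition of all tested compounds plus 3 SD, set per campaign, cut at about 52% in these data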;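 also: 0% = DMSO treated cells and 100% = cells given Gossypol at 36 µM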
SRC1 inh = inhibitors of human steroid receptor coactivator 1 (SRC1); hit rate 0.12% among 360,000; Q15788; inhibition, % at 3.6 µM; HEK293 GAL4-SRC1 luciferase reporter, luminescence;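 active = inhibition above the campaign mean plus 3 SD, with each screening campaign given its own cutoff, cut at about 60% in these data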;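 also: 0% = DMSO treated cells and 100% = gossypol at 36 µM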
Gli-Sufu antag = Gli-Sufu pathway antagonism; Sufu-KO-LIGHT fibroblasts, Gli luciferase reporter luminescence; inhibition, % at 5 µM; hit rate 0.74% among 340,000; AID 588413;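 active = inhibition above about 55%, limit read from the data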;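 also: 0% = DMSO-treated cells and 100% = wells with medium but no cells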
LRH-1 inv ag = inverse agonists of human LRH-1 (NR5A2); O00482; HEK293T StAR-luciferase reporter, LRH-1 transfected, 24 h; inhibition, % at 3.6 µM; hit rate 0.13% among 360,000; AID 602396;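 active = inhibition above the mean inhibition of all tested compounds plus 3 SD, cut at about 73% in these data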;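 also: 0% = DMSO wells and 100% = reporter-only cells lacking LRH-1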
Gli-Sufu confirm = confirmation of Gli-SUFU pathway antagonists; inhibition, % at 5 µM; shares compounds with Gli-Sufu antag; Sufu-KO-LIGHT cells, Gli luciferase reporter, luminescence; AID 602428; hit rate 40% among 2,500;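 active = mean inhibition at 5 µM reaching about 45%, limit read from the data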;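 also: plate controls were DMSO-treated cells for no effect and wells lacking cells for full effect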
SufuKO cytotox = counter-screen for Gli-SUFU antagonists: cytotoxicity; shares compounds with Gli-Sufu antag; Sufu-KO-LIGHT cells cytotoxicity, ATP luminescence; cytotoxicity, % at 5 µM; hit rate 32% among 2,500; AID 651994;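 active = mean cytotoxicity at 5 µM above about 25%, limit read from the data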;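 also: cells exposed to compound overnight for roughly 16 to 18 hours; plate controls were DMSO wells with cells for no effect and medium without cells for full effect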
Wnt3a cs = counter-screen for Gli-SUFU antagonists: Wnt3a reporter inhibition | shares compounds with Gli-Sufu antag | hit rate 20% among 2,500 | AID 651995 | inhibition, % at 6.25 µM | Wnt-LIGHT cells, Wnt3a-driven luciferase reporter, luminescence;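 active = mean inhibition above about 25%, limit read from the data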
* marks the source's active call; other numbers are inactive results; . = not tested or not shown. Sampled rows, rich in hits. Any-hit rate of the full collection: about 0.83%.

SMILES	NCOA3 inh	NCOA2 inhibitor	SRC1 inh	Gli-Sufu antag	LRH-1 inv ag	Gli-Sufu confirm	SufuKO cytotox	Wnt3a cs
COc1ccc(NC(=O)C2CCN(S(=O)(=O)c3ccc4c(c3)NC(=O)C(C)S4)CC2)cc1 (stereo not drawn)	-16	14	6	-9	3	.	.	.
COc1ccc(CNCC(C)NCc2ccc(OC)c(OC)c2)cc1OC (stereo not drawn)	-7	-2	4	61*	1	7	25	-28
Cc1cccc(/C=N/Nc2cc(N3CCOCC3)nc(N3CCOCC3)n2)c1	17	8	7	60*	-1	41	34*	-103
CCN1CCS/C1=C\C=C\C1=[N+](CC)CCS1	34	-12	42	81*	57	87*	34*	50*
Oc1cc(Nc2ccccc2)cc2cccnc12	-13	8	-2	9	21	.	.	.
O=C(O)c1cccc(S(=O)(=O)NCC(=O)N2CCN(c3ccccn3)CC2)c1	.	-13	.	.	.	.	.	.
CCCCNC1=CC(=O)C(=O)c2ccccc21	13	-14	14	-2	36	.	.	.
O=C(c1cccc(S(=O)(=O)N2CCCc3ccccc32)c1)N1CCN(c2ccccc2)CC1	8	14	-1	52	13	19	10	-37
O=C(CCc1ccccc1)N[C@H]1[C@@H](OC(=O)c2cccnc2)CCC[C@]12C(=O)N(Cc1ccccc1)c1ccccc12	.	16	.	.	.	.	.	.
CC[C@H](C)C1OC(=O)[C@@H](C)[C@@H](CC)NC(=O)[C@H](C)N(C)C(=O)C(C)(C)C(=O)C(C)NC(=O)[C@H](Cc2ccc(OC)cc2)N(C)C(=O)[C@H](C(C)C)N(C)C(=O)CNC(=O)[C@H](CC(C)C)N(C)C(=O)CNC1=O (stereo partly drawn)	32	.	9	.	31	.	.	.
O=C(NC1CCCCN(Cc2ccc(OC(F)(F)F)cc2)C1=O)c1ccc2ccccc2c1 (stereo not drawn)	.	14	.	.	.	.	.	.
Cc1ccc(C(=O)O)cc1NC(=O)Nc1ccc2c(c1)OCO2	-24	-36	-28	56*	-28	-3	18	-54
COC(=O)c1cc(-c2cccs2)c(=O)n2c1CCC2	.	-46	.	.	.	.	.	.
COC(=O)[C@]12C[C@H](CC(=O)N3CCC(c4ccccc4)CC3)C(=O)N(Cc3ccco3)C1=C[C@H](C1CCCC1)O[C@@H]2C	.	1	.	.	.	.	.	.
C=CC[C@H]1c2ccccc2[C@H]2N3N=Cc4ccccc4[C@H]3[C@H](CCc3ccccc3)C(=O)N2N1C(=O)c1ccccc1	.	13	.	.	.	.	.	.
O=C(C[C@H]1C/C=C\C[C@H](NC(=O)OCC2c3ccccc3-c3ccccc32)C(=O)O[C@@H](c2ccccc2)CNC1=O)NCCO	-21	-7	11	27	1	.	.	.
COc1ccc(CCNC(=O)C2CCN(S(=O)(=O)c3cccc4cccnc34)CC2)cc1OC	-14	.	-30	52	-22	23	0	-17
Clc1cccc(OCCCN2CCCC2)c1Cl	10	17	11	21	2	.	.	.
CCN1Cc2nnn(Cc3ccc(C)cc3)c2-c2ccccc2S1(=O)=O	.	-1	.	.	.	.	.	.
CC(=NNc1nc2ccccc2s1)c1ccncn1	-35	0	-71	52	-32	71*	42*	21
C#CCN(CC=C)Cc1ccc(OC)cc1OC	.	-18	.	.	.	.	.	.
Cc1cc(C)cc(NS(=O)(=O)c2ccc(NC(=S)NC(=O)c3cccs3)cc2)c1	19	16	-1	3	10	.	.	.
Cc1ccc(NC(=O)c2cc(C)n(-c3cccc(C)c3)c2C)cc1	14	13	22	77*	30	86*	67*	89*
C#CC[N+](C)(C)CCCCCCCCCC	41	33	41	56*	26	58*	37*	48*
CCCCCCCn1ccc(=N)cc1	24	3	23	84*	79*	88*	35*	43*
SMILES	NCOA3 inh	NCOA2 inhibitor	SRC1 inh	Gli-Sufu antag	LRH-1 inv ag	Gli-Sufu confirm	SufuKO cytotox	Wnt3a cs
Cc1nc2cccc(C)n2c(=O)c1Cl	12	20	0	56*	-1	10	16	7
CCc1cc2c(=O)[nH]c(N3CCCC3)nc2s1	-37	-22	-20	-15	-30	.	.	.
CC[N+]1=C(C)C(C)(C)c2cc(C)ccc21	5	20	-24	57*	14	45*	17	-3
CO/N=C/NC(=O)N1OC[C@@H]2COc3ccc4ccccc4c3[C@@H]21	5	19	8	-3	4	.	.	.
COc1ccc(NC(=O)C2(C)Cc3c(-c4ccccc4)ccnc3O2)cn1 (stereo not drawn)	8	-29	-7	.	-26	.	.	.
Cc1ccc(NC(=O)C2CCN(c3ncnc4sc(C)c(C)c34)CC2)cc1S(=O)(=O)N(C)C	35	4	24	40	-3	.	.	.
COC(=O)c1ccc(COc2cccc3c2OC(C)(C)C3)cc1	-7	-6	7	6	-9	.	.	.
CC(OC(=O)CCC(=O)c1ccc(Cl)s1)C(=O)NC1(C#N)CCCCC1 (stereo not drawn)	-29	11	-13	94*	11	22	2	-17
CCn1c2ccccc2c2cc(NC(=O)c3cc(OC)c(OC)c(OC)c3)ccc21	30	27	9	71*	34	60*	64*	0
CCn1c2ccccc2c2cc(NC(=O)COC(=O)c3cc(F)cc(F)c3)ccc21	.	-5	.	.	.	.	.	.
CC(=O)c1ccc(NC(=O)NC2CCCCN(Cc3ccc(Cl)cc3)C2=O)cc1 (stereo not drawn)	.	-16	.	.	.	.	.	.
COc1cccc(-c2ccc(SCC(=O)c3ccccc3)nn2)c1	-10	-4	-24	55*	-8	22	12	-71
C/C(=N\NC(=O)c1ccccc1O)c1c(O)cc(C)oc1=O	-9	-43	-48	58*	-62	4	-2	-40
CN(Cc1ccccc1)C(=O)OCc1cn(Cc2ccc(F)c(F)c2)nn1	.	-5	.	.	.	.	.	.
Cc1cc(Br)c(S(=O)(=O)NCc2ccncc2)cc1C	11	15	13	54	33	52*	22	26*
CC(C)NC(=O)CN1C(=O)c2ccccc2S1(=O)=O	14	-23	4	5	-14	.	.	.
COc1cccc(Cn2c(-c3cccs3)noc2=O)c1	8	-7	22	99*	15	20	8	-37
